Screening data deposited in PubChem by National Center for Advancing Translational Sciences (NCATS).
Hits are enriched below; roughly 21% of the tested compounds scored in any of these assays.
SARS PLpro yeast: blocks SARS-CoV papain-like protease in a yeast assay; S. cerevisiae expressing SARS-CoV PLpro, growth rescue; Potency, µM (titrated, usually from 32.9 µM), for the others: at the top dose activity, positive = growth rescue, actives largely listed as activators; 0.19% of 330,000 active; AID 485353; calls by dose curve; note: potency is the fitted concentration of half-maximal effect; 0% is about no effect; nearly all actives have a fitted effect of over 55% in size
Pf growth 96h: P. falciparum growth inhibition at 96 hours; P. falciparum luciferase reporter growth, 96 h; Potency, µM (doses to about 28.7 µM), inactives show top-dose activity change, negative = inhibition, actives largely listed as inhibitors; 6.9% of 320,000 active; AID 504834; note: potency is the fitted concentration of half-maximal effect; % is set by controls: 0 for no effect and ±100 for the full control effect
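Two parasite generations (96 h, 37 C, 5% CO2) of compound exposure in infected erythrocytes (0.05% parasitemia, 2% hematocrit). Luciferase-reporter P. falciparum; decreased luminescence indicates inhibited growth, aimed at apicoplast-acting delayed death.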
Pf growth 48h: inhibits P. falciparum growth in the first generation, 48 h | 5.9% of 310,000 active | P. falciparum luciferase growth in erythrocytes, 48 h | Potency, µM (series often up to 28.7 µM), without a hit: at the highest dose activity change, negative = inhibition, hits mostly inhibitors; note: potency is the fitted concentration of half-maximal effect; % is set by controls: 0 for no effect and ±100 for the full control effect
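Luminescence readout; reporter = integrated firefly luciferase in P. falciparum. RBC culture at 2% hematocrit, 0.1% parasitemia final, 37 C/5% CO2; decreased signal taken as growth inhibition.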
Shiga inhibitor: blocks Shiga toxin action in Vero cells. 9.2% of 290,000 active. inhibition, % at 38.7 µM. Vero cells, Shiga toxin protein synthesis inhibition reporter; in the data active = inhibition mostly above about 28%, no sharp cut-off; inactive = mostly below about 43%; note: 0% is about no effect
NS1 inh: influenza NS1 inhibition. 0.4% of 270,000 active. Potency, µM (series often up to 46.1 µM), for inactives: top-dose activity, positive = more growth; calls by dose curve; note: potency is the fitted concentration of half-maximal effect; actives are rising curves; nearly all actives have a fitted effect of over 50% in size
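Recovery from NS1-induced slow growth read by OD600 in budding yeast switched to galactose assay medium (pH 6.0, -URA) at 1:100 dilution. Compound 23 nl per well; the matching strain lacking NS1 serves as control.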
Cycloheximide cs: counter-screen for Shiga toxin inhibitors: cycloheximide protein synthesis inhibition | cell reporter, cycloheximide protein synthesis inhibition counterscreen | max response, % | 12% of 300,000 active | AID 2314; in the data active = max response mostly above about 13%, no sharp cut-off; inactive = mostly below about 14%; note: read at 38.3 µM for the half of the compounds with a filed dose; 0% is about no effect
Numbers without * were called inactive; ? = inconclusive; . = not tested or not shown; [ ] = dose if it differs, or a comment. Unless noted, calls come from the whole dose curve; as a rule, active = well fitted inhibition curve with a large enough effect; inconclusive = small, poorly fitted or top-dose-only effect, or another doubt; inactive = no such curve, though single readings can be large or run the other way.

SMILES	SARS PLpro yeast	Pf growth 96h	Pf growth 48h	Shiga inhibitor	NS1 inh	Cycloheximide cs
Nc1ccc2nc(-c3ccccc3)sc2c1	.	0.0%	134.9%	25.1	-9.6%	9.0
C=CCn1c(SCc2nc3ccccc3[nH]2)nnc1-c1cccc(OC)c1	0.3%	?	?	-15.2	-5.1%	0.5
COc1ccc(S(=O)(=O)c2cnc3ccccc3n2)cc1	1.1%	13.1µM*	?	16.4	.	2.5
CCOC(=O)c1c(NC(=O)CSc2ncccn2)sc2c1CC(C)(C)NC2(C)C	?	9.28µM*	14.7µM*	-10.4	-0.5%	-1.7
Cc1cccc(-n2ncc3c(N4CCC(C)CC4)ncnc32)c1	-33.3%	80.5%	.	94.7*	-13.5%	68.1*
O=c1c2ccccc2c(-c2ccc(O)cc2)nn1-c1cccc(C(F)(F)F)c1	-87.5%	?	9.28µM*	-4.8	-25.0%	-5.2
NS(=O)(=O)c1ccc(CCNC(=O)c2cc3ccccc3s2)cc1	3.0%	-21.1%	-22.7%	-1.3	?	1.9
CCOC(=O)/C=C/C(=O)OCC(=O)N1CCN(C(=O)c2ccco2)CC1	0.6%	1.2%	39.6%	26.9	2.2%	9.0*
COc1ccc(COCC(CC(C)C)N2CCN(C(=O)c3cccc(C(F)(F)F)c3)CCC2=O)cc1 (configuration not stated)	1.1%	?	10.4µM*	13.9	-23.2%	3.0
COc1ccc(C(=O)C2CCCN(Cc3cn[nH]c3-c3ccc(F)cc3)C2)cc1OC (configuration not stated)	-1.0%	6.1%	-7.0%	11.6	0.5%	-2.0
CC(C)NC(=O)NC(=O)CSc1ccc(S(=O)(=O)N2CCCC2)cn1	-2.0%	3.6%	20.8%	.	.	.
CCOC(=O)c1cc(-c2ccco2)nc2c1c(C)nn2CCC#N	-3.2%	?	8.28µM*	-4.3	0.1%	14.6
O=S(=O)(c1ccccc1)c1cnc(-c2ccccc2)nc1N1CCCC1	-1.8%	-16.0%	12.8%	16.1	-10.0%	-2.1
CC1CCCCN1S(=O)(=O)c1ccc(C(=O)Nc2nnc(-c3ccncc3)o2)cc1 (configuration not stated)	0.7%	?	?	-4.6	.	4.1
Cc1ccc(CNC(=O)C2CCN(c3nnc(N4CCCC4=O)s3)CC2)cc1	3.6%	72.3%	4.2%	-0.4	-1.2%	1.1
COc1ccc(NC(=O)Cn2nnc(C(=O)NCc3ccccc3)c2N)c(OC)c1	0.4%	39.9%	12.7%	-13.6	.	-6.3
Cc1ccc(N(CCC#N)C(=O)CN2C(=O)NC(Cc3ccccc3)C2=O)cc1 (configuration not stated)	-0.1%	16.9%	10.2%	5.2	.	-1.1
Cn1c(CNc2ccccc2O)nc2ccccc21	-23.3%	9.28µM*	.	75.7*	-86.2%	23.4*
Cc1ccc(C(=O)O)c(C(=O)Nc2nc(C)cs2)c1	0.9%	?	?	-7.7	1.0%	-2.8
CC1COc2ccccc2N1S(=O)(=O)c1ccc(Cl)cc1 (configuration not stated)	-4.3%	?	10.4µM*	-4.0	.	6.3
CC[n+]1c(/C=C/Nc2ccccc2)oc2ccc(OC)cc21	0.5%	14.6%	?	41.5	-1.6%	12.3
CCN(CC)C(=O)C1CCCN(c2ncnc3c2cnn3-c2ccc(Cl)cc2)C1 (configuration not stated)	-12.2%	92.2%	33.0%	61.5*	-75.9%	23.3*
CN(C)CCCN(C(=O)c1ccc(N2C(=O)CCC2=O)cc1)c1nc2c(F)cccc2s1	-2.8%	-4.8%	9.3%	2.7	.	7.2
O=c1ccnc(Nc2ccc3c(c2)OCCO3)[nH]1	-3.2%	90.8%	-6.5%	10.6	.	17.5
O=C(COc1ccc(Cl)cc1Cl)NC(=S)Nc1ccccc1C(=O)O	-1.4%	76.1%	34.3%	34.8*	-7.6%	22.6*
SMILES	SARS PLpro yeast	Pf growth 96h	Pf growth 48h	Shiga inhibitor	NS1 inh	Cycloheximide cs
COc1ccc(C(=O)N2CCCC(CNC(=O)c3ccccc3Cl)C2)o1 (configuration not stated)	2.8%	68.2%	-0.2%	20.1	3.3%	18.5*
Nc1[nH]nc2nc(-c3ccccc3)[nH]c(=O)c12	0.2%	4.4%	63.5%	-2.8	1.4%	-4.0
O=C(CSc1ccc(Cl)cc1)NNC(=O)c1ccncc1	-0.8%	15.7%	12.3%	.	.	.
COc1ccc(C2(C(=O)Nc3ccc(C)c(C)c3)CCOCC2)cc1	2.0%	11.5%	-16.6%	12.6	-2.7%	1.0
CC(C)(C)c1ccc(Cn2nnc3c(=O)[nH]c(C4CCN(C(=O)c5ccco5)CC4)nc32)cc1	0.3%	-2.0%	6.57µM*	-6.6	?	-2.8
CCN1CCN(c2ccc(NC(=O)c3ccc([N+](=O)[O-])o3)cc2Cl)CC1	12.9%	?	?	-20.1	.	23.5*
NC(=O)/C(=C/c1ccco1)NC(=O)/C=C/c1ccccc1	2.7%	?	-2.6%	-4.2	8.1%	1.5
Cn1cnnc1SCc1ccc(C(=O)N/N=C(\CCC(=O)O)c2ccc(C(C)(C)C)cc2)cc1	-5.4%	22.3%	13.8%	32.3*	-6.4%	14.5*
Cc1ccnc(NC(=O)Nc2ccc3c(c2)N(C)C(=O)CS3)c1	16.8%	13.1µM*	99.8%	155.8*	?	82.8*
CN(C(=O)c1ccncc1)c1nnc(-c2cccnc2)s1	-2.3%	?	24.8%	-3.4	-0.8%	-3.5
Cc1ccc(CNC(=O)c2cc(S(=O)(=O)N3CCCCC3)ccc2N2CCOCC2)cc1	1.9%	?	8.28µM*	.	.	.
Cc1ccc(NC(=O)CN(C)S(=O)(=O)c2ccc(Br)s2)cc1F	17.0%	21.6%	13.5%	43.9*	-19.0%	20.7*
CC(=O)Nc1sc2c(c1C(c1cccc(Cl)c1)N1CCN(CCO)CC1)CCCC2 (configuration not stated)	0.3%	-25.4%	?	-5.2	-4.5%	-1.3
COc1ccc(C(=O)NC(=S)Nc2cccc3ncccc23)cc1[N+](=O)[O-]	-2.0%	?	?	-3.5	4.8%	-2.3
Cc1ccc(S(=O)(=O)CC(CN2CCOCC2)N2CCOCC2)cc1 (configuration not stated)	-0.7%	-17.8%	-0.2%	-5.6	-0.8%	-1.1
CC(C)NC(=O)COC(=O)c1ccccc1C(=O)c1ccccc1	0.5%	11.7%	6.3%	-3.0	.	-4.1
COc1cccc(NC(=O)N(CCCN2CCOCC2)C(C)c2cc3ccccc3o2)c1 (configuration not stated)	0.6%[6.58 µM]	11.7µM*	.	-2.8	-0.3%	-2.6
Cc1cccc(C)c1NC(=O)C(=O)NCC1CCCN1S(=O)(=O)c1cccs1 (configuration not stated)	-1.9%	0.1%	-13.9%	.	.	.
O=C(O)COCC(=O)Nc1ccc(OCCc2ccccc2)cc1	-0.5%	16.9%	-8.0%	7.5	0.9%	-1.5
